Activity calls are given as the source filed them. How the source made its calls: active means hit-call score of the fitted dose curve at least 0.9, where 1 is the maximum; inactive means score below 0.9.

The results in this text go back to PubChem BioAssay (EPA / NIEHS).

Common to all, as to conditions: mRNA level, 48 h; actives raise or lower the signal
Read-out in test [1]: CYP2C8 (gene 1558)
The experiment in a line: LTEA_HepaRG_CYP2C8: Life Technologies and Expression Analysis (LTEA) Assay for CYP2C8 using HepaRG (AID 2283483). The gist of the method: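 HepaRG (human liver line), 48 h chemical exposure, 8-pt half-log series from 100 uM, 0.5% DMSO vehicle. Readout: CYP2C8 transcript by qRT-PCR, housekeeping-normalized. Bidirectional fit vs DMSO baseline.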

Read-out in test [2]: CYP2C9 (gene 1559)
Kind of test: LTEA_HepaRG_CYP2C9: Life Technologies and Expression Analysis (LTEA) Assay for CYP2C9 using HepaRG (AID 2283484). Put shortly: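 HepaRG, 48 h dosing, 8-pt half-log series, top 100 uM, 0.5% DMSO vehicle. Read-out: CYP2C9 transcript by TaqMan qRT-PCR, housekeeping-normalized (ACTB/GAPDH/POLR2A). Gain or loss fitted vs DMSO baseline.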

Read-out in test [3]: CYP2E1 (gene 1571)
The experiment in a line: LTEA_HepaRG_CYP2E1: Life Technologies and Expression Analysis (LTEA) Assay for CYP2E1 using HepaRG (AID 2283485). Put shortly:
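Readout is qRT-PCR of CYP2E1 mRNA, normalized to three housekeeping genes and fitted bidirectionally against 0.5% DMSO. HepaRG cells were dosed 48 h at eight concentrations, highest 100 uM with half-log dilutions.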

Read-out in test [4]: CYP4A11 (gene 1579)
Kind of test: LTEA_HepaRG_CYP4A11: Life Technologies and Expression Analysis (LTEA) Assay for CYP4A11 using HepaRG (AID 2283486). Put shortly:
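HepaRG, 48 h chem exposure, 8 conc (100 uM top, half-log), 0.5% DMSO vehicle; qRT-PCR readout, housekeeping-gene normalized; bidirectional curve fit vs DMSO baseline.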

Read-out in test [5]: Cytochrome P450 3A4 (Homo sapiens) (UniProt P08684)
Kind of test: LTEA_HepaRG_CYP3A4: Life Technologies and Expression Analysis (LTEA) Assay for CYP3A4 using HepaRG (AID 2283487). Put shortly: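 Differentiated HepaRG cells, plated 48 h, then dosed 48 h in serum-free induction medium with 0.5% DMSO, 8 half-log concentrations up to 100 uM, duplicate. CYP3A4 mRNA by qRT-PCR, normalized to ACTB/GAPDH/POLR2A; bidirectional fit versus DMSO.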

Read-out in test [6]: DNA damage-inducible transcript 3 (DDIT3), DDIT3 (gene 1649)
Kind of test: LTEA_HepaRG_DDIT3: Life Technologies and Expression Analysis (LTEA) Assay for DNA damage-inducible transcript 3 (DDIT3) using HepaRG (AID 2283488). The gist of the method: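 Cells are human HepaRG liver cells treated for 48 h with eight half-log concentrations up to 100 uM in 0.5% DMSO. Transcript levels come from qRT-PCR normalized to three housekeeping genes, with activity fitted in both directions relative to vehicle.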

Read-out in test [7]: Pro-epidermal growth factor (Homo sapiens) (UniProt P01133)
Kind of test: LTEA_HepaRG_EGF: Life Technologies and Expression Analysis (LTEA) Assay for Epidermal growth factor (EGF) using HepaRG (AID 2283489). The gist of the method:
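HepaRG, 48 h dosing, 100 uM top, half-log x8, 0.5% DMSO. Readout: TaqMan qRT-PCR (Fluidigm array), housekeeping-normalized. Gain or loss of signal fit vs DMSO.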

Read-out in test [8]: Early growth response protein 1 (EGR1) transcription factor, EGR1 (gene 1958)
Kind of test: LTEA_HepaRG_EGR1: Life Technologies and Expression Analysis (LTEA) Assay for Early growth response protein 1 (EGR1) transcription factor using HepaRG (AID 2283490). The gist of the method: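 HepaRG, 48 h exposure, 8-pt half-log series from 100 uM, 0.5% DMSO vehicle; EGR1 transcript by TaqMan qRT-PCR (Fluidigm array), housekeeping-normalized; bidirectional fit relative to DMSO baseline.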

Read-out in test [9]: Ezrin (EZR), EZR (gene 7430)
Kind of test: LTEA_HepaRG_EZR: Life Technologies and Expression Analysis (LTEA) Assay for Ezrin (EZR) using HepaRG (AID 2283491). The gist of the method:
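EZR transcript levels came from Fluidigm qRT-PCR and were normalized to three housekeeping genes after 48 h chemical exposure of HepaRG cells. Dosing used an 8-point half-log series with a 100 uM top concentration in 0.5% DMSO, tested in duplicate; both directions were fitted versus vehicle.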

Read-out in test [10]: Cytochrome P450 3A7 (Homo sapiens) (UniProt P24462)
Kind of test: LTEA_HepaRG_CYP3A7: Life Technologies and Expression Analysis (LTEA) Assay for CYP3A7 using HepaRG (AID 2283492). The gist of the method:
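Human HepaRG liver cells, 48 h post-plating, switched to serum-free induction medium and exposed in duplicate for 48 h. Dosing: 100 uM top, half-log dilutions, 8 points, 0.5% DMSO vehicle. Read-out: CYP3A7 mRNA, gain or loss fitted against DMSO baseline.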

Read-out in test [11]: CYP3A5 (gene 1577)
Kind of test: LTEA_HepaRG_CYP3A5: Life Technologies and Expression Analysis (LTEA) Assay for CYP3A5 using HepaRG (AID 2283493). Put shortly:
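Human HepaRG hepatic cells receive 48 h chemical treatment at eight concentrations (half-log steps from 100 uM) in 0.5% DMSO. Expression of CYP3A5 is quantified by Fluidigm qRT-PCR and normalized to three reference genes.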

Read-out in test [12]: Fatty Acid-Binding Protein 1 (FABP1), FABP1 (gene 2168)
The experiment in a line: LTEA_HepaRG_FABP1: Life Technologies and Expression Analysis (LTEA) Assay for Fatty Acid-Binding Protein 1 (FABP1) using HepaRG (AID 2283494). Put shortly: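 qRT-PCR readout of FABP1 transcript (normalized to three housekeeping genes) after 48 h chemical exposure of HepaRG cells; eight concentrations, half-log steps, max 100 uM, 0.5% DMSO vehicle; gain or loss fitted relative to DMSO baseline.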

Read-out in test [13]: Cytochrome P450 4A22 (Homo sapiens) (UniProt Q5TCH4)
Kind of test: LTEA_HepaRG_CYP4A22: Life Technologies and Expression Analysis (LTEA) Assay for Cytochrome P450 4A22 (CYP4A22) using HepaRG (AID 2283495). Put shortly:
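Readout is CYP4A22 transcript induction or loss, quantified by qRT-PCR and normalized to ACTB, GAPDH and POLR2A. Human HepaRG cells receive test chemicals for 48 h at eight half-log concentrations from 100 uM in 0.5% DMSO.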

Read-out in test [14]: Cytochrome P450 7A1 (Homo sapiens) (UniProt P22680)
The experiment in a line: LTEA_HepaRG_CYP7A1: Life Technologies and Expression Analysis (LTEA) Assay for Cytochrome P450 7A1 (CYP7A1) using HepaRG (AID 2283496). The gist of the method: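 HepaRG, 48 h exposure, 8-pt half-log series from 100 uM, 0.5% DMSO vehicle, duplicates. Readout: TaqMan qRT-PCR mRNA vs three housekeeping genes; bidirectional curve fit against DMSO baseline.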

Read-out in test [15]: Glutamate-cysteine ligase catalytic (GCLC), GCLC (gene 2729)
The experiment in a line: LTEA_HepaRG_GCLC: Life Technologies and Expression Analysis (LTEA) Assay for Glutamate-cysteine ligase catalytic (GCLC) using HepaRG (AID 2283498). Put shortly:
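HepaRG, 48 h exposure, 8-pt half-log series from 100 uM, 0.5% DMSO vehicle; TaqMan qRT-PCR for GCLC mRNA, housekeeping-normalized; bidirectional curve fit vs DMSO baseline.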

Read-out in test [16]: growth arrest and DNA damage 45 (GADD45G), GADD45G (gene 10912)
The experiment in a line: LTEA_HepaRG_GADD45G: Life Technologies and Expression Analysis (LTEA) Assay for growth arrest and DNA damage 45 (GADD45G) using HepaRG (AID 2283499). Put shortly: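 Gain or loss of GADD45G mRNA, quantified by TaqMan qRT-PCR against three housekeeping genes, is fitted in both directions relative to 0.5% DMSO. Human HepaRG cultures receive test chemical for 48 h at up to 100 uM.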

Read-out in test [17]: Glutamate-cysteine ligase regulatory (GCLM), GCLM (gene 2730)
The experiment in a line: LTEA_HepaRG_GCLM: Life Technologies and Expression Analysis (LTEA) Assay for Glutamate-cysteine ligase regulatory (GCLM) using HepaRG (AID 2283500). The gist of the method:
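Endpoint is GCLM transcript level by qRT-PCR, normalized to three housekeeping genes, after 48 h chemical exposure of human HepaRG cells (0.5% DMSO vehicle, top 100 uM, half-log dilutions). Fitting was bidirectional relative to DMSO.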

Read-out in test [18]: Glutathione S-transferase M3 (GSTM3), GSTM3 (gene 2947)
Kind of test: LTEA_HepaRG_GSTM3: Life Technologies and Expression Analysis (LTEA) Assay for Glutathione S-transferase M3 (GSTM3) using HepaRG (AID 2283501). The gist of the method: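 HepaRG, plated 48 h, then serum-free induction medium; test chemical 48 h, duplicate; 100 uM top, half-log x8, 0.5% DMSO. Read-out: GSTM3 mRNA (TaqMan qRT-PCR, Fluidigm array). Bidirectional fit vs DMSO.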

Read-out in test [19]: Glutathione S-Transferase (GSTA2), GSTA2 (gene 2939)
The experiment in a line: LTEA_HepaRG_GSTA2: Life Technologies and Expression Analysis (LTEA) Assay for Glutathione S-Transferase (GSTA2) using HepaRG (AID 2283497). The gist of the method: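 qRT-PCR readout of GSTA2 transcript, normalized to three housekeeping genes, fitted bidirectionally against 0.5% DMSO baseline. Differentiated HepaRG cells received compound for 48 h at 8 concentrations (top 100 uM, half-log steps).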

Sequence of Cytochrome P450 3A7 (Homo sapiens) (P24462 whole entry, looked up): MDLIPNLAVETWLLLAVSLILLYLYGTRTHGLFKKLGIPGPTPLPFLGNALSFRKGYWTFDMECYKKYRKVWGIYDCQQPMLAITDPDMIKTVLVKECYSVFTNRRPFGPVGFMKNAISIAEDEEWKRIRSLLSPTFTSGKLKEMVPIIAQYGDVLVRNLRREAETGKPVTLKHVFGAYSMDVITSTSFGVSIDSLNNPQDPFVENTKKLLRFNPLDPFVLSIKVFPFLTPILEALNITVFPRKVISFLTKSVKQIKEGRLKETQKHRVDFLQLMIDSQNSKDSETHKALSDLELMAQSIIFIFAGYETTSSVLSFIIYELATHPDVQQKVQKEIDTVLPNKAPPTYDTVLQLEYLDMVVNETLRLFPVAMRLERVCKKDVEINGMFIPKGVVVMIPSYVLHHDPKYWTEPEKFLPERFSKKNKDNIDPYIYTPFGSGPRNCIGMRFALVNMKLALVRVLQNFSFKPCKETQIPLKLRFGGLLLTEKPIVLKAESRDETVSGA
Sequence of Cytochrome P450 3A4 (Homo sapiens) (P08684 whole entry, looked up): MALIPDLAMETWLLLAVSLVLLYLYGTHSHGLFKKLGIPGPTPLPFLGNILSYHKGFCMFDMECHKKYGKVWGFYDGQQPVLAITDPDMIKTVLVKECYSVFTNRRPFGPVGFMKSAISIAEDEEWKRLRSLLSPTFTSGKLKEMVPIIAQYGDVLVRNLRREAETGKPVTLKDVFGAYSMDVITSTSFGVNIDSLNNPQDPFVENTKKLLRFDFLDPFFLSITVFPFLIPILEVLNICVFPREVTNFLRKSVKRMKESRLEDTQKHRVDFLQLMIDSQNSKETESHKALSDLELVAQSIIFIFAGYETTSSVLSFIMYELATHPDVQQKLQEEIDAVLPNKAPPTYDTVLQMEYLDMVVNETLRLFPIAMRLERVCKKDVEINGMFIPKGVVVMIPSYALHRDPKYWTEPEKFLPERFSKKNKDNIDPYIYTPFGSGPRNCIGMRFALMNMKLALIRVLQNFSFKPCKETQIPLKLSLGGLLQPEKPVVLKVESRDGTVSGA

Turning to `CCOP(=O)(OCC)Oc1cc(C)nc(C(C)C)n1`, the outcome in test [1], in test [2], in [3], in test [4], in [5] and in [6] was inactive. The call in [7], in test [8], in test [9], in test [10], in [11] and in [12] was inactive. Moreover, the outcome in test [13], in [14], in [15], in test [16], in test [17] and in test [18] was inactive.
For orientation: AC50 means the midpoint of the concentration-response curve, whichever way the signal moves. As for `CNc1cnn(-c2cccc(C(F)(F)F)c2)c(=O)c1Cl`, the result in test [1], in test [2], in test [4], in test [6], in test [8] and in test [9] was inactive. In addition, the compound was classed as inactive in test [10], in [11], in test [13], in [19], in test [16] and in test [18]. The AC50 in [3] is 41.1 µM (active); in test [5], 31.5 µM (active); in test [7], 29.8 µM (active); in [12], 26 µM (active); in test [14] it was 21.4 µM (active); in [15], 28 µM (active). The AC50 in test [17] was 30.1 µM (active).
Take `CCc1cnc(C2=NC(C)(C(C)C)C(=O)N2)c(C(=O)O)c1` (stereo not given): the compound was classed as inactive in test [1], in test [2], in [3], in test [4], in test [5] and in test [6]. Also, the outcome in test [7], in test [8], in [10], in [11], in test [12] and in test [13] was inactive. Besides, the result in test [14], in test [15], in test [16], in test [17] and in test [18] was inactive.
On to `CCC(=O)Nc1ccc(Cl)c(Cl)c1`, for which the result in [1], in [5], in [6], in test [7], in test [8] and in [10] was inactive. The outcome in test [11], in test [13], in test [14], in test [15], in test [16] and in test [18] was inactive. The AC50 was 50 µM (active) in [3], 50 µM (active) in [4], 9.92 µM (active) in test [12] and 50 µM (active) in [17].
In the case of `CCC(CC)Nc1c([N+](=O)[O-])cc(C)c(C)c1[N+](=O)[O-]`, the call in [1], in test [2], in [4], in test [6], in test [8] and in test [11] was inactive. For the same compound, the outcome in [13], in [14], in [19], in test [15], in test [16] and in test [17] was inactive. In addition, the compound was classed as inactive in test [18]. For the same compound, the AC50 in test [3] is 64.7 µM (active); in [5], 25.4 µM (active); in test [7], 50 µM (active); in test [10], 16.7 µM (active); in test [12] it was 50 µM (active).
Turning to `CC(C)=CC1C(C(=O)OCN2C(=O)C3=C(CCCC3)C2=O)C1(C)C` (stereo not given), the outcome in test [1], in test [2], in test [3], in [4], in [5] and in [6] was inactive. For the same compound, the compound was classed as inactive in test [7], in test [8], in [10], in [11], in test [12] and in test [13]. The compound was classed as inactive in test [14], in test [15], in [16], in test [17] and in test [18].
On to `CCCSP(=O)(OCC)SCCC`, for which the AC50 in test [1] is 5.47 µM (active); in test [3] it was 25.8 µM (active); in test [12], 15.5 µM (active); in test [14] it was 22.1 µM (active). Moreover, the result in test [4], in test [6], in test [7], in test [8], in test [10] and in test [11] was inactive. The result in test [13], in test [15], in test [16], in test [17] and in test [18] was inactive.
